This passage reports growth results from PubChem BioAssay (NCI).

In this test the test system is MDA-MB-468 breast. As to the kind of experiment: NCI-60 one-dose screen, 48 h (100 = growth as untreated, 0 = no growth, -100 = all killed). The settings on record: 10 µM unless noted.

“And” between values parts separate entries of the source, which are not always exact repeats. Equal entries are not always repeated. About 83,000 compounds went through this panel and 20% of them were active in at least one assay; those are over-represented in the sample as a whole.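 Interpretation: 100, growth as untreated; towards 0, rising growth inhibition; 0, no net growth; 0 to -100, cell death. Compounds scoring below 10 were considered active.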 Unmarked numbers belong to inactive results. The source made the active and inactive calls.

Turning to `COc1cccc2c1C(=O)c1c(O)c3c(c(O)c1C2=O)C[C@](O)(C(=O)CO)C[C@H]3O[C@@H]1C[C@@H](NC(=O)CCCN(C)C2(c3ccc(F)cc3)CC3CCC2C3)[C@H](O)[C@@H](C)O1` (stereo partly drawn), the growth was -82.4% (active).
Regarding `O=[N+]([O-])c1ccc(-c2noc(-c3cccs3)n2)cc1`, the growth was 56.6%.
For `CN(Cc1ccccc1)c1ccc(SC#N)cc1` the value was 84.2%.
For `O=C(NCCNc1nccc(-n2ccc3cccnc32)n1)c1ccc(C(F)(F)F)cc1` the value was 110%; for `CCN(CC)CCC(CNc1c2ccc([N+](=O)[O-])cc2nc2cc(OC)c(OC)cc12)c1ccccc1` (stereo not drawn), -58% (active) and -86.9% (active); for `CC(=O)OC1CC2C(C)(C)OC3CC(=O)OCC32C2CCC3(C)C(=CCC3c3ccoc3)C12C` (stereo not drawn), 39.1%.
For `COc1ccc2[nH]cc(/C=N/Nc3nc4ccccc4s3)c2c1`, the growth is 40.6%.
For `CC1=CC(=O)c2ccccc2C1=O` the value was 111%; for `COc1ccc(/C=C/C(=O)/C=C(/C=C/c2ccc(OC)c(OC)c2)OB(F)F)cc1OC`, 45.6%.
As for `Nc1c(C(=O)Nc2cccc(Br)c2)sc2nc3c(cc12)C(=O)CCC3`, the figure is 32.1%; as for `COc1cc(-c2ccc3ncnc(NCc4ccccc4)c3c2)cnc1OC`, 15.8%.
In the case of `CCc1ccccc1NC(=O)c1sc2nc3c(cc2c1N)CCCC3`, the growth is 43%.
As for `CCOC(=O)C1=CSC2=NC3=C(CCC/C3=C\c3ccc(Cl)cc3)C(c3ccc(Cl)cc3)N12` (stereo not drawn), the figure is 84.9%.
